Screening data deposited in PubChem BioAssay by Broad Institute.
Sampled rows, rich in hits. Any-hit rate of the full collection: about 1.4%.
ERAP1 inh = inhibitors of human ERAP1 aminopeptidase. recombinant ERAP1, Leu-AMC fluorescence, 60 min. inhibition, % at 10.7 µM. Q9NZ08. 0.15% of 340,000 active;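 active = mean replicate inhibition of at least 30%, or all replicates individually reaching that 30% level; inactive = mean below 30% and not every replicate reaching it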;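 also: 0% = neutral control wells and 100% = L-leucinethiol positive control wells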
GSIS activator = primary screen for activators of insulin secretion dependent on glucose, INS-1E cells, GLuc reporter luminescence. 0.61% of 370,000 active. INS-1E GLuc reporter insulin secretion, 2-3 h. activation, % at 16.6 µM;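 active = lowest replicate activation of at least 40%, so every replicate reaches that level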;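 also: 0% = median of neutral control wells and 100% = median of IBMX positive control wells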
RAD54 branch = inhibitors of human RAD54 branch migration; AID 602329; RAD54 Holliday junction branch migration, FAM/BHQ fluorescence; 0.14% of 360,000 active; inhibition, % at 10.4 µM;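 active = mean normalized replicate activity at least 40 and at least half of replicates scoring 40 or more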;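 also: 0% = median of neutral control wells and 100% = median of positive control wells; inhibitors cause a drop in the FAM fluorescence signal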
RAD52 anneal inh = inhibitors of human RAD52 DNA annealing | 0.46% of 360,000 active | AID 651710 | recombinant RAD52 DNA annealing, FRET fluorescence | P43351 | inhibition, % at 18.7 µM;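 active = every replicate showing at least 50% inhibition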
MLL AF4-AF9 inh = inhibitors of human MLL-AF4/AF9 interaction | AlphaScreen, biotin-AF4 peptide binding to FLAG-AF9 | inhibition, % at 10 µM | 0.47% of 350,000 active;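 active = every replicate reaching a set inhibition limit, whatever the replicate mean, cut at about 25% in these data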;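 also: 0% = plate neutral control median and 100% = total signal loss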
Target sequence (P42568 whole entry, looked up): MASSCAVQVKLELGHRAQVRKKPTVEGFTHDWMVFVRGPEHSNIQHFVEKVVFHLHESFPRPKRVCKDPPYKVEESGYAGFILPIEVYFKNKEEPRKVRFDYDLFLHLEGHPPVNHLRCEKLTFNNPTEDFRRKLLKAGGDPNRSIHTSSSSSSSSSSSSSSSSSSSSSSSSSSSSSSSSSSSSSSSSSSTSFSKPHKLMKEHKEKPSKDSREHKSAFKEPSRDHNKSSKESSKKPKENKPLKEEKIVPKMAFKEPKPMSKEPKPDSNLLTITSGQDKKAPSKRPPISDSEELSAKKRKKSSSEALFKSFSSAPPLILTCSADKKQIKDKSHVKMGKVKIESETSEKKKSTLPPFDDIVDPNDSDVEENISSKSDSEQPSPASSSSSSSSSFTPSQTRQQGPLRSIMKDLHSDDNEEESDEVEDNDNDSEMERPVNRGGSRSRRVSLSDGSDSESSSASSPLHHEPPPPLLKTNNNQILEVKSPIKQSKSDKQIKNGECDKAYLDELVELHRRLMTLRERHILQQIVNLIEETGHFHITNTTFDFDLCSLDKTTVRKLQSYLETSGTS
PGC1a acetyl inh = PGC1a acetylation modulation, inhibitor mode; U2OS PGC1a acetylation, AlphaScreen anti-acetyl-lysine; with virally co-expressed GCN5 acetyltransferase; inhibition, % at 15.6 µM; 0.17% of 350,000 active;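 active = every replicate shows inhibition of at least 40%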;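 also: 0% = neutral control wells and 100% = positive control wells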
* marks the source's active call; other numbers are inactive results; . = no result shown; ! = a repeat was not active.

SMILES | ERAP1 inh | GSIS activator | RAD54 branch | RAD52 anneal inh | MLL AF4-AF9 inh | PGC1a acetyl inh
COCc1[nH]nc2c1C(c1ccc(C)cc1)NC2=O (stereo not drawn) | -1 | 50* | . | -6 | . | .
O=C(CSc1ccc(Cl)cc1)Nc1ccc(-c2nc3ccccc3[nH]2)cc1 | . | 106* | 0 | . | . | -18
COc1ccccc1C#Cc1ccc2c(c1)O[C@@H](CN(C)Cc1cccnc1)[C@@H](C)CN([C@@H](C)CO)S2(=O)=O | 0 | -6 | -3 | 26 | 6 | -12
COc1cccc(C2=Nc3cccc4cccc(c34)N2)c1 | -2 | 4 | 3 | -8 | 33* | 5
C[C@H]1CN([C@@H](C)CO)C(=O)CCCn2cc(nn2)CO[C@@H]1CN(C)C(=O)Nc1ccc(N2CCN(C)CC2)cc1 | 0 | 17 | -9 | 55*! | -1 | -8
C[C@@H]1CN([C@@H](C)CO)C(=O)Cc2cc(NC(=O)CCCN(C)C)ccc2O[C@H]1CN(C)Cc1ccc(Oc2ccccc2)cc1 | -4 | 33 | 29 | 91* | 39* | 11
C#CCOCCOCCOCCNc1nc(N2CCN(C(=O)[C@H](CCCCN)n3cc([C@@H](N)CO)nn3)CC2)nc(N2CCN(C(=O)[C@H](CCCCN)n3cc([C@@H](N)CC(C)C)nn3)CC2)n1 | -5 | 28 | -16 | 44 | 29* | .
COc1ccc2c3c(n(C)c2c1)[C@@H](CO)N(Cc1cccnc1)CC31CN(Cc2cccnc2)C1 | . | -6 | . | . | . | .
CCOC(=O)c1ccc(S(=O)(=O)N2CCC(C(=O)Nc3nnc(C)o3)CC2)cc1 | -3 | 58* | -1 | -2 | -1 | -1
COc1ccc(-c2noc(CCC(=O)Nc3cccnc3)n2)cc1OC | . | 66* | -3 | . | . | -3
CC=Cc1ccc2n(c1=O)C[C@H]1[C@H](CO)[C@@H](C(=O)NCC3CC3)[C@@H]2N1S(=O)(=O)c1cn(C)cn1 (mixture of isomers) | . | -2 | 0 | -3 | -2 | .
COc1ccc(OC)c2c1C(=O)C(Cl)=C(Cl)C2=O | . | 58* | 4 | -10 | -8 | 31
Cc1ccc(S(=O)(=O)N2CCN(Cc3ccccc3)CC2)cc1 | 3 | -19 | 9 | -12 | 0 | .
CCOC(=O)c1cnc2ccc(OC)cc2c1Nc1ccc2c(c1)OCCO2 | . | . | 9 | . | . | -24
COc1ccc(/C=C/C(=O)O)cc1Cl | -7 | 10 | -3 | -7 | 43* | 2
CC(C)C#Cc1cnc2c(c1)C(=O)N([C@H](C)CO)C[C@H](C)[C@@H](CN(C)C(=O)Nc1cccc(F)c1)O2 | 3 | -45 | 0 | 17 | -1 | -8
Cc1ccc(-c2ccc(C3[C@@H]4CN(Cc5cccc(F)c5)C[C@H]3N4)cc2)cc1 (stereo partly drawn) | -1 | 997* | . | 54* | 7 | -7
C[C@@H]1CN([C@@H](C)CO)C(=O)Cc2cc(NS(=O)(=O)c3ccc(F)cc3)ccc2O[C@@H]1CN(C)S(=O)(=O)c1cn(C)cn1 | 2 | 20 | 1 | -2 | 0 | -4
CCOc1ccc(NC(=O)C2CCCN2C(=O)Oc2ccccc2)cc1 (stereo not drawn) | 57* | 7 | 6 | -3 | 2 | .
C[C@H](CO)N1C[C@H](C)[C@H](CN(C)C(=O)Nc2ccccc2)Oc2ncccc2C1=O | 49* | 28 | 3 | -17 | -8 | 11
CN(C)CC#Cc1ccc([C@@H]2[C@H](CO)N3CCCCN(C(=O)Nc4cc(F)ccc4F)C[C@@H]23)cc1 | 1 | 2 | 1 | 51* | 10 | 0
COCCNc1nc2cc(-c3ccsc3)sc2c(=O)n1C | -5 | 6 | -13 | 3 | -6 | -29
C=CCNc1nc2cc(-c3ccccc3C)sc2c(=O)n1C | -1 | -23 | 4 | -74 | -3 | .
OCCCNc1ncnc2scc(-c3ccc(Cl)cc3)c12 | 2 | 90* | -2 | -10 | -2 | 1
CCOC(=O)c1ccc2ncc(C(=O)OCC)c(Nc3ccc(N4CCOCC4)cc3)c2c1 | -1 | 13 | . | -3 | 26* | .
SMILES | ERAP1 inh | GSIS activator | RAD54 branch | RAD52 anneal inh | MLL AF4-AF9 inh | PGC1a acetyl inh
C[C@@H]1CCCCO[C@@H](CN(C)C(=O)Nc2ccc(F)cc2)[C@H](C)CN([C@H](C)CO)C(=O)c2cc(NC(=O)Nc3ccccc3)ccc2O1 | 1 | -25 | 1 | -2 | -2 | -19
CC(C)(C)c1ccc(-c2cc(-c3ccccc3O)[nH]n2)cc1 | 2 | 68* | 3 | 1 | 1 | -2
CCCc1cc(=O)oc2c(CN(CC)CC)c(O)c(Cl)cc12 | 189* | -27 | -16 | -5 | -7 | -2
C[C@@H]1CCCCO[C@@H](CN(C)CC2CCCCC2)[C@@H](C)CN([C@@H](C)CO)C(=O)c2cc(NC(=O)NC3CCCCC3)ccc2O1 | . | -14 | 2 | . | . | 11
CS(=O)(=O)N1C[C@H](O)COC[C@H]2O[C@@H](CC(=O)NCc3ccc(-c4ccccc4)cc3)CC[C@@H]21 | 2 | 6 | 20 | 47 | 20 | 2
CCCN1C(=O)/C(=C/c2ccncc2)SC1=S | -2 | 18 | . | -28 | -2 | .
Cc1ccc(-c2[nH]nc3c2C(c2cccnc2)C(C#N)=C(N)O3)cc1 (stereo not drawn) | . | 78* | -2 | . | . | -9
CCc1nc(SCC(=O)c2ccccc2)c2c(=O)n(C)c(=O)n(C)c2n1 | -3 | 41* | . | -11 | -7 | 6
O=C(NC1CCCCC1)c1cccnc1Sc1ccccc1 | 1 | 62* | . | -31 | -1 | -8
C=CC[N+](C)(C)CCCNC(=O)/C=N/O | 69* | 7 | . | 4 | 1 | .
C[C@H](O)C#Cc1ccc2c(c1)O[C@H](CN(C)C(=O)Nc1ccccc1)[C@@H](C)CN([C@H](C)CO)S2(=O)=O | . | 5 | -7 | . | . | 1
C/C=C1\COC(C(=O)NCCN2CCCC2)(C(F)(F)F)C=C1C=C1CCCCC1 (stereo not drawn) | -3 | . | 3 | -44 | 10 | 4
Cc1cc(C)cc(NC(=O)C2CCCN2C(=O)Oc2ccccc2)c1 (stereo not drawn) | . | . | -11 | . | . | -9
Cc1nc(N)nc2c1CCCC2 | . | 43* | 3 | . | -3 | .
O=c1[nH]c(=O)c2[nH]c(=S)n(-c3ccccc3)c2[nH]1 | 37* | 30 | 2 | -14 | 8 | 2
CCOC(=O)CC(=O)CSc1ccc2nnc(-c3cccc(F)c3)n2n1 | . | 13 | 6 | . | . | 4
CCC(=O)N1[C@H](CO)[C@H](c2ccccc2)C12CN(C(=O)c1cnccn1)C2 | . | 2 | . | . | . | .
C[C@@H]1CCCCO[C@H](CN(C)CC2CCCCC2)[C@H](C)CN([C@@H](C)CO)C(=O)c2cc(NC(=O)C3CCCCC3)ccc2O1 | 0 | -16 | 4 | -9 | -1 | -5
O=C(C[C@@H]1CC[C@@H](NC(=O)c2ccncc2)[C@H](CO)O1)Nc1ccc(-c2ccccc2)cc1 | 1 | 10 | . | -6 | -9 | .
CC(=O)Nc1cccc(-c2ccnc3c2CC(C(=O)NCc2ccc(N(C)C)cc2)O3)c1 (stereo not drawn) | -2 | 1 | -5 | -17 | 31* | .
C[C@H](CO)N1C[C@H](C)[C@H](CN(C)Cc2ccc(C(=O)Nc3ccccc3N)cc2)Oc2c(NS(=O)(=O)c3ccc(F)cc3)cccc2C1=O | -2 | 29 | . | -14 | -1 | -1
Cc1ccc(NC(=O)c2sc(N)nc2-c2ccc([N+](=O)[O-])cc2)c(C)c1 | . | 18 | . | -12 | 30* | 0
CN(C)CCCN(C(=O)CCc1ccccc1)c1nc2ccc(F)cc2s1 | . | -15 | . | . | . | .
